Compound activity (PubChem)
NTR1 ag = agonists of human NTR1, primary screen, imaging, U2OS cells, beta-arrestin-GFP, high content | Neurotensin receptor type 1 (Homo sapiens), P30989 | NTR1-U2OS beta-arrestin-GFP spot imaging, agonist mode | activation, % at 20 µM | 330,000 compounds, 0.17% hits;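 active = activation at or above 40% of the spot to cytoplasm intensity ratio, with at least 20 cells analyzed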;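 note: 0% = DMSO without peptide and 100% = 100 nM NTR1 peptide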
Target sequence (P30989 whole entry, looked up): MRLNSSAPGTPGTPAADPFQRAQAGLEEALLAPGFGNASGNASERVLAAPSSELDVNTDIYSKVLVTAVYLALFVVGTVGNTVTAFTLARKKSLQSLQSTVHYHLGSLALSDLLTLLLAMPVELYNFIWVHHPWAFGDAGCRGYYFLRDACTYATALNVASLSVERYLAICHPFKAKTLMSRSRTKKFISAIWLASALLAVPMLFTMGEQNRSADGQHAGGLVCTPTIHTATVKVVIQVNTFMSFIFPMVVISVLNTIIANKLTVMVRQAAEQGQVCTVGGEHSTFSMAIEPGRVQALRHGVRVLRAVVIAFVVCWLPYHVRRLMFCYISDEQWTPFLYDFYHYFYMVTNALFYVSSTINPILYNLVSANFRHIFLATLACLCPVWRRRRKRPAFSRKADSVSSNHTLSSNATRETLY
A3G deaminase = APOBEC3G DNA deaminase inhibitors, primary screen, biochemical, fluorescence, single-stranded DNA substrate, uHTS. 330,000 compounds, 0.28% hits. AID 493012, 2011. recombinant A3G, ssDNA deamination FAM/TAMRA fluorescence. inhibition, % at 20 µM. DNA dC->dU-editing enzyme APOBEC-3G (Homo sapiens), Q9HC16;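 active = inhibition of at least 40% at 20 µM, with no more than 30% in the related APOBEC3A deaminase screen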;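 note: plate controls were DMSO wells with A3G for no effect and wells lacking A3G enzyme for full effect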
APOBEC3A inh = APOBEC3A ssDNA deaminase inhibitors, primary screen, selectivity assay for APOBEC3G inhibitor project, biochemical, FAM/TAMRA oligo cleavage fluorescence. DNA dC->dU-editing enzyme APOBEC-3A (Homo sapiens), P31941. recombinant A3A, FAM/TAMRA ssDNA deamination fluorescence. inhibition, % at 20 µM. 330,000 compounds, 0.41% hits;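 active = at least 40% inhibition at 20 µM here, with at most 30% in a related deaminase screen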;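 note: plate controls were A3A with DMSO for no effect and wells lacking A3A enzyme for full effect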
AHR activator = AHR activators, primary screen, cell-based, luminescence, luciferase reporter, human; Aryl hydrocarbon receptor (Homo sapiens), P35869; AHR-responsive luciferase reporter cells; activation, % at 5 µM; 320,000 compounds, 2.5% hits; AID 2796, 2010; in the data active = activation above about 47%;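 note: 0% = vehicle wells and 100% = reference agonist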
A3A conf = APOBEC3A deaminase inhibitors, retest, confirmation, selectivity assay for APOBEC3G inhibitor project, biochemical, single concentration, fluorescence readout. AID 493151, 2011. inhibition, % at 20 µM. 1,400 compounds, 63% hits. shares compounds with APOBEC3A inh. recombinant A3A, ssDNA deaminase UDG fluorescence assay;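 active = inhibition reaching a set limit, 80% of the first screen's cutoff, at 20 µM in any replicate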;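 note: plate controls were DMSO wells with A3A for no effect and wells lacking A3A enzyme for full effect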
UDG A3A counter = E. coli UDG inhibitors, confirmation, counter-screen for APOBEC3A inhibitor project, biochemical, single concentration, fluorescence, FAM/TAMRA oligo. inhibition, % at 20 µM. shares compounds with APOBEC3A inh. 1,000 tested, under 10 active. AID 504714, 2011. UDG counterscreen, FAM/TAMRA uracil oligo fluorescence; call rule not given here
Numbers without * were called inactive; · = not tested or not shown. An excerpt weighted towards active compounds, which were near 3.2% of everything screened.

SMILES | NTR1 ag | A3G deaminase | APOBEC3A inh | AHR activator | A3A conf | UDG A3A counter
Cc1ccc2nc3c(nc2c1C)C(O)=C3O | -0.2 | -4.1 | 65.4* | 5.0 | 6.9 | 8.0
O=C(NC1CCCC1)C(c1ccccn1)N(C(=O)c1csnn1)c1ccc(F)cc1 (configuration not stated) | -2.1 | -6.0 | 72.2* | 2.1 | -6.2 | -2.8
COc1ccc(S(=O)(=O)NNC(=O)c2cccs2)cc1 | 0.1 | -7.2 | -1.4 | 3.4 | · | ·
CC12CCC(=O)N1C(C(=O)OCC(=O)Nc1ccc(C(F)(F)F)cc1)CS2 (configuration not stated) | 1.8 | -1.8 | -2.4 | 5.2 | · | ·
CCCOC(=O)c1ccc(Cl)c(NC(=O)c2ccc(-c3ccccc3)cc2)c1 | 6.7 | 0.7 | 2.8 | 1.4 | · | ·
O=C(O)/C=C/C(O)c1ccc(Cl)cc1 (configuration not stated) | -0.6 | -5.9 | -1.3 | 0.8 | · | ·
CC1=NN(c2ccccc2)C(=O)C1N=Nc1cccc(O)c1 (configuration not stated) | 8.6 | -5.2 | -5.0 | 36.8 | · | ·
O=C(NC(=S)Nc1ccccc1C(=O)O)c1cncc(Br)c1 | 2.0 | 12.0 | 40.8* | 2.1 | 17.9* | -3.2
CCc1ccc2[nH]cc(S(=O)(=O)c3ccc(C)c(C)c3)c(=O)c2c1 | 1.4 | -4.6 | -1.3 | 1.5 | · | ·
CC[n+]1ccccc1/C=C/Nc1ccccc1 | 0.6 | 17.6 | 60.9* | 15.1 | 69.6* | 6.8
Nc1nnnn1/N=C/c1ccccc1OCc1ccc(Cl)cc1 | 0.1 | -6.2 | -1.8 | 4.6 | · | ·
CN(CC(=O)Nc1ccccc1C(=O)Nc1ccccc1)C1CCCCC1 | 1.6 | 0.0 | 3.3 | 0.5 | · | ·
C=CCn1nnnc1SCC(=O)Nc1cccc(C(F)(F)F)c1 | 3.3 | 23.1 | 69.7* | 38.7 | 81.4* | -3.0
O=C(NCc1ccc2c(c1)OCO2)C1CCCN1S(=O)(=O)c1ccc(F)cc1 (configuration not stated) | -0.6 | -7.3 | 55.1* | -0.3 | -4.3 | 2.5
CN(C)S(=O)(=O)c1ccc2nc(NC(=O)c3cccs3)sc2c1 | -0.8 | -4.7 | -1.9 | 5.8 | · | ·
CC(=O)Nc1nc(CC(C)C)cc(-c2ccco2)c1C#N | 1.0 | 15.6 | 40.3* | 4.0 | 51.0* | -2.8
CC(C)[N+](C)(C)CC(O)CN(c1ccccc1)c1ccccc1 (configuration not stated) | -0.8 | 10.5 | 60.7* | 1.7 | 70.5* | 0.1
CC(C)C1Oc2cc3oc(=O)ccc3cc2C1=O (configuration not stated) | 2.3 | -3.6 | 2.4 | 2.3 | · | ·
CCOC(=O)NC1(C(F)(F)F)NC(=O)N(c2ccc(F)cc2)C1=O (configuration not stated) | 1.0 | -6.4 | -2.3 | 3.4 | · | ·
CC(=O)c1ccc(S(=O)(=O)Nc2cccc(-n3cnnn3)c2)cc1 | 0.1 | 22.2 | 43.5* | 15.8 | 31.3 | ·
COc1ccccc1OCC(=O)N/N=C/C=C/c1ccc([N+](=O)[O-])o1 | 0.6 | 23.2 | 44.6* | 5.6 | 19.0* | -2.6
CCCCOC(=O)C[N+](C)(C)CCOC1CC2CCC1(C)C2(C)C (configuration not stated) | 0.7 | -5.0 | -1.2 | -0.9 | · | ·
OCCN1CCN(c2nc(NCc3ccco3)c3ccccc3n2)CC1 | -1.0 | -7.1 | -2.1 | -0.4 | · | ·
COc1ccc(-c2cn3c(C)c(C(=O)N4CCCc5ccccc54)sc3n2)cc1 | 2.0 | -1.3 | -0.5 | -8.4 | · | ·
NC(=O)c1c(NC(=O)CSc2nnc(-c3ccco3)n2-c2ccccc2)sc2c1CCC2 | 6.6 | 28.7 | 41.4* | -1.1 | 45.7* | -3.6
Cc1ccc(C(c2c(O)nc3n(c2=O)CCS3)c2c(O)nc3n(c2=O)CCS3)cc1 | 5.0 | -2.6 | 52.6* | -0.6 | 11.0 | 1.7
Cc1nc2nc(C)n(-c3ccccc3)c2s1 | 0.1 | 30.0 | 48.2 | 14.4 | 46.9* | -2.5
